Common to all, as to test: NCI-60 one-dose screen, 48 h (100 = growth as untreated, 0 = no growth, -100 = all killed)
Common to all, as to conditions: 10 µM unless noted

In assay [1] the test system is SR leukemia.
Assay [2] concerns RPMI-8226 leukemia.
For assay [3], the system named is OVCAR-8 ovarian.
The subject of assay [4] is OVCAR-5 ovarian.
For assay [5], the system named is SK-OV-3 ovarian.
Assay [6] relates to IGROV1 ovarian.
The test system of assay [7] is OVCAR-3 ovarian.
The subject of assay [8] is HS 578T breast.
For assay [9], the system named is NCI/ADR-RES ovarian.
Assay [10] relates to T-47D breast.
Assay [11] concerns BT-549 breast.
The subject of assay [12] is MDA-MB-435 melanoma.
Assay [13] concerns SW-620 colon.
Assay [14] has as its system MCF7 breast.
In assay [15] the test system is HCT-116 colon.
For assay [16], the system named is HCC-2998 colon.
The test system of assay [17] is KM12 colon.
The test system of assay [18] is OVCAR-4 ovarian.

About 83,000 compounds went through this panel and 20% of them were active in at least one assay; those are over-represented in the sample as a whole.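 The endpoint reported here, percent growth, reads 100 for growth as untreated, 0 for no net growth and -100 for all cells dead.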 A number with no mark means an inactive call. Activity calls are given as the source filed them. How the source made its calls: active means growth percent below 10; inactive means the rest.

For `COc1ccc(/C=C2\COc3ccc(O)c(O)c3C2=O)cc1`, the growth was 21.6% in [1]; 4.17% (active) in assay [2]; 7.39% (active) in assay [3]; -12.3% (active) in assay [4]; 63.5% in [5]; 1.03% (active) in [6]. For the same molecule, the growth in assay [7] was 11.1%; in assay [8] it was 19.5%; in [9], 6.53% (active); in [10], 6.94% (active); in assay [11], -6.78% (active); in assay [12], 11%. For the same molecule, the growth in assay [13] is 6.34% (active); in assay [14], 19%; in assay [15], 10.8%; in assay [16], 50.7%; in assay [17], 8.91% (active).

`Cc1ccc(-c2csc(NC(=O)CN3CCN(c4cc5c(cc4F)c(=O)c(C(=O)O)cn5C4CC4)CC3)n2)cc1`: the growth in assay [1] was -0.152% (active); in assay [2], 6.21% (active); in [3] it was 10.6%; in assay [4], 21.1%; in assay [5] it was -7.14% (active); in assay [6] it was 25.4%. The growth was 14.8% in assay [7]; 47.8% in [8]; 4.91% (active) in assay [9]; 6.74% (active) in [10]; 16.2% in assay [11]; 14.4% in assay [12]. For the same molecule, the growth is 27.4% in assay [13]; 6.16% (active) in [14]; 14.2% in assay [15]; 31.2% in assay [16]; 8.87% (active) in assay [17].

`CS(=O)(=O)Nc1cc(-c2ccc3ncnc(Nc4ccc5c(cnn5Cc5ccccn5)c4)c3c2)cnc1Cl`: the growth is 58.3% in assay [1]; 68.8% in assay [2]; 90.3% in assay [3]; 68.5% in [4]; 89.7% in assay [5]; 38.1% in assay [6]. Besides, the growth was 44.1% in assay [7]; 25.4% in [8]; 93.3% in assay [9]; 18.5% in [10]; 56.7% in [11]; 77.5% in [12]. Also, the growth is 84.3% in assay [13]; 36% in assay [14]; 92.9% in assay [15]; 80.4% in assay [16]; 95.4% in assay [17].

For `CC1(c2ccccc2O)NN=C(/N=C/c2cccc([N+](=O)[O-])c2)N1C(Cc1c[nH]c2ccccc12)C(=O)O` (configuration not stated), the growth was 87.7% in [1]; 81.3% in assay [2]; 88.7% in assay [3]; 106% in assay [4]; 61.3% in assay [5]; 62% in assay [6]. Also, the growth was 95% in [7]; 95.8% in assay [8]; 97.1% in assay [9]; 91.1% in [10]; 97.5% in assay [11]; 106% in [12]. For the same molecule, the growth was 94.9% in assay [13]; 77.3% in assay [14]; 87% in assay [15]; 97.8% in [16]; 96.4% in assay [17].

Regarding `CS(=O)(=O)Nc1cc(-c2ccc3ncnc(Nc4c(Cl)ccc5c4OCO5)c3c2)cnc1Cl`, the growth in assay [1] was -8.28% (active); in assay [2], -19.7% (active); in assay [3] it was 8.87% (active); in [4], -28.6% (active); in assay [5] it was -10.2% (active); in assay [6], -53.5% (active). Further, the growth in [7] is -64.5% (active); in assay [8], -16.2% (active); in [9] it was 3.66% (active); in assay [10] it was -30.6% (active); in assay [11], -26% (active); in assay [12], -24.9% (active). In addition, the growth in assay [13] is 2.07% (active); in assay [15] it was -22.6% (active); in [16] it was -36% (active); in [17] it was -39.7% (active).

Turning to `N#CCSc1nnc2n(Cc3ccccc3)c(=O)c3c4c(sc3n12)CCCC4`, the growth was 94.8% in [1]; -61.3% (active) in assay [2]; 95.1% in [3]; 92.2% in assay [4]; 101% in [18]; 107% in assay [5]. In addition, the growth in assay [7] was 98.5%; in assay [8], 95.3%; in [9], 91%; in [10] it was 111%; in assay [11], 98.7%; in assay [12] it was 107%. In addition, the growth in assay [13] is 109%; in assay [15], 92.7%; in assay [16], 105%; in assay [17], 101%.

As to `CCSc1nc(NC)c2cc(-c3ccc(C(F)(F)F)cc3)ccc2n1`, the growth is 94% in assay [1]; 94.8% in assay [2]; 102% in assay [3]; 104% in assay [4]; 96.1% in assay [5]; 110% in [7]. In addition, the growth in assay [8] is 101%; in assay [9], 106%; in assay [10], 91.4%; in assay [11], 94.4%; in [12], 102%; in assay [13], 105%. The growth in assay [14] was 92.8%; in assay [15], 96.9%; in assay [16], 111%; in assay [17] it was 103%.

In the case of `Nc1ncnc2c1N=C(c1ccc(Cl)cc1)CC(c1ccc3c(c1)OCO3)N2` (configuration not stated), the growth in [1] was 77.3%; in assay [2] it was 60.3%; in assay [3] it was 91.7%; in [4] it was 85.6%; in assay [5], 21%; in assay [6], 46%. Besides, the growth in [7] is 85.5%; in assay [8], 93.8%; in assay [9], 98.2%; in [10], 93.8%; in [11] it was 95.5%; in assay [12], 101%. Further, the growth was 100% in assay [13], 81.2% in assay [14], 83.7% in [15] and 103% in assay [17].

Take `O=C1c2cccc3cccc(c23)C(=O)N1N1C(=O)c2cccc3c(N4CCOCC4)ccc(c23)C1=O`: the growth in [1] is 92.4%; in assay [2] it was 106%; in [3], 96.2%; in assay [4] it was 97.1%; in assay [5], 90%; in assay [6], 95.6%. Further, the growth in [7] is 106%; in [8] it was 90.3%; in assay [9], 92%; in assay [10], 91.7%; in assay [11] it was 87.2%; in assay [12], 102%. The figures for the growth in [13], in [15] and in assay [17] were 100%, 91.3% and 100%, respectively.

Values taken from PubChem BioAssay (NCI).
